The source made the active and inactive calls.
What was measured:
[1] = test system: Human papillomavirus type 1a protein E7 (residues 44-93); experiment: small molecules binding HPV E7 44-93 – biochemical, small-molecule microarray, residues 44-93, 635 nm fluorescence, primary screen (AID 1108); conditions: fluorescence 635 nm, higher = more signal;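 further: E7 fragment applied at 1 µg/mL in TBST for 1 h at 4 C; score combines spot fluorescence with its signal to noise ratio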
[2] = hepatitis C replication reporter changes, two-sided – Huh7 cells, luciferase reporter, HCV replication inhibitor project, primary screen (AID 1109); conditions: Huh7 HCV replicon luciferase reporter, 48 h; higher = more signal;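 further: huh7 hepatoma cells harbouring a luciferase neomycin HCV replicon reporter; luciferase luminescence as measure of HCV replicon replication; test concentration not given here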
[3] = biological target: Left-right determination factor 2 (Homo sapiens) (UniProt O00292); experiment: small molecules binding LEFTY2 protein – biochemical, small-molecule microarray, 635 nm fluorescence scan, primary screen (AID 1110); conditions: higher = more signal
[4] = biological target: Calmodulin-1 (Homo sapiens) (UniProt P0DP23); experiment: small molecules binding calmodulin-1 with EGTA – biochemical, small-molecule microarray, Cy5-labelled CALM1, profiling panel (AID 1111); conditions: Cy5-CALM1 binding fluorescence, higher = more signal;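 further: labelled calmodulin applied in Tris saline Tween buffer holding calcium plus EGTA and DTT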
[5] = biological target: Calmodulin-1 (Homo sapiens) (UniProt P0DP23); experiment: small molecules binding Ca-loaded calmodulin-1 – biochemical, small-molecule microarray, Cy5-labelled CALM1, plus calcium, artefact control for SMM control-protein annotation, profiling panel (AID 1112); conditions: Cy5-CALM1 binding fluorescence, higher = more signal;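 further: score merges spot fluorescence with signal to noise from triplicate slides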
[6] = probe aWnt5a binding to arrayed compounds – biochemical, biotinylated probe, 635/667 nm fluorescence, primary screen (AID 1113); conditions: small-molecule microarray, higher = more signal;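 further: score merges 667 nm fluorescence intensity with signal-to-noise per printed feature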
[7] = probe aShh binding to arrayed compounds – biochemical, biotinylated probe, 635/667 nm fluorescence, primary screen (AID 1114); conditions: small-molecule microarray, higher = more signal;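 further: probe is biotin-labelled aShh protein from a stem cell growth factor screen; measures binding of labelled protein to compounds printed on the slide; score merges feature fluorescence at 667 nm with signal-to-noise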
[8] = probe aNog binding to arrayed compounds – biochemical, biotinylated probe, 635/667 nm fluorescence, primary screen (AID 1115); conditions: small-molecule microarray, higher = more signal;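 further: probe is biotinylated aNog protein used at 0.15 µg/mL for 1 h at 4 C; z-score combines 667 nm fluorescence of each spot with its signal to noise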
[9] = biological target: Torsin-1A-interacting protein 1 (Homo sapiens) (UniProt Q5JTV8); experiment: compound microarray binding of lysate hLAP1 – cell lysate, small-molecule microarray, COS7 lysate, 635/667 nm fluorescence, primary screen (AID 1116); conditions: 635 nm fluorescence, higher = more signal
[10] = biological target: Alpha-bungarotoxin (Bungarus multicinctus) (UniProt P60615); experiment: compounds binding labelled alpha-BTX control protein – biochemical, small-molecule microarray, Alexa647 label, 635/667 nm fluorescence, artefact control for SMM control protein annotation, profiling panel (AID 1117); conditions: alpha-BTX-A647 binding fluorescence, higher = more signal
Albumin (Bos taurus) = Albumin (Bos taurus) (UniProt P02769); experiment: compounds binding labelled BSA control protein – biochemical, small-molecule microarray, Alexa647 label, 635/667 nm fluorescence, artefact control for SMM control protein annotation, profiling panel (AID 1118); conditions: BSA-A647 binding, fluorescence 635 nm, higher = more signal;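 further: score merges 667 nm emission intensity and signal-to-noise per printed compound spot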
[11] = probe aXIP binding to arrayed compounds – biochemical, NeuroSMM set, 635/667 nm fluorescence, primary screen (AID 1119); conditions: small-molecule microarray, higher = more signal, called active from +8 up or from −8 down;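 further: probe is the protein aXip251-270 applied at 1 µg/mL to compound-printed slides; binding of probe to printed compounds measured as 667 nm fluorescence plus signal to noise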
[12] = probe aNOTCH3 binding on compound microarray – biochemical, small-molecule microarray, 635/667 nm fluorescence, primary screen (AID 1120); conditions: higher = more signal;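 further: probe is a biotin-tagged antibody raised against NOTCH3 rather than NOTCH3 protein; score merges spot fluorescence near 667 nm with spot signal to noise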
[13] = probe aNOTCH2 binding on compound microarray – biochemical, small-molecule microarray, 635/667 nm fluorescence, primary screen (AID 1121); conditions: higher = more signal;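 further: score merges feature fluorescence read at 667 nm with its signal to noise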
[14] = biological target: Carbonic anhydrase 2 (Homo sapiens) (UniProt P00918); experiment: compounds binding carbonic anhydrase 2 – biochemical, small-molecule microarray, Alexa647-labelled CAII, profiling panel (AID 1122); conditions: CAII-A647 binding fluorescence, higher = more signal
[15] = COS7 lysate on small-molecule microarray, probe aHis, 635 nm (AID 1123); conditions: COS7 cell lysate, fluorescence, higher = more signal;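 further: z-score combines 667nm fluorescence intensity with signal-to-noise per printed compound spot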
[16] = probe aLAP1 signal on lysate-treated microarray – cell lysate, small-molecule microarray, COS7 lysate, primary screen (AID 1124); conditions: probe aLAP1, fluorescence, higher = more signal;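 further: lysate comes from COS7 cells expressing LAP1 and is applied at 0.3 µg/mL; score merges spot fluorescence near 667 nm with signal-to-noise over triplicate slides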
Sam68 (KHDRBS1) = experiment: compounds binding KHDRBS1 protein – biochemical, small-molecule microarray, 635 nm fluorescence, primary screen (AID 1125); conditions: higher = more signal;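 further: score merges 667 nm channel intensity with signal to noise over triplicate slides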
[17] = test system: Chordin-like protein 2 (CHRDL2); experiment: compounds binding chordin-like 2 – biochemical, small-molecule microarray, 635 nm fluorescence, primary screen (AID 1126); conditions: fluorescence 635 nm, higher = more signal;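 further: printed compound slides probed with Chrdl2 protein at 4 µg/mL for 1 h at 4 C; score merges 667 nm emission intensity with signal to noise over three replicate slides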
[18] = biological target: Concanavalin-A (Canavalia ensiformis) (UniProt P02866); experiment: compounds binding concanavalin A lectin – biochemical, small-molecule microarray, Alexa647 label, 635 nm, artefact control for SMM control protein annotation, primary screen (AID 1127); conditions: ConA-A647 binding fluorescence, higher = more signal;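 further: z combines 667 nm emission intensity with signal-to-noise across three replicate slides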
Concanavalin-A (Canavalia ensiformis), sequence (P02866 whole entry, looked up): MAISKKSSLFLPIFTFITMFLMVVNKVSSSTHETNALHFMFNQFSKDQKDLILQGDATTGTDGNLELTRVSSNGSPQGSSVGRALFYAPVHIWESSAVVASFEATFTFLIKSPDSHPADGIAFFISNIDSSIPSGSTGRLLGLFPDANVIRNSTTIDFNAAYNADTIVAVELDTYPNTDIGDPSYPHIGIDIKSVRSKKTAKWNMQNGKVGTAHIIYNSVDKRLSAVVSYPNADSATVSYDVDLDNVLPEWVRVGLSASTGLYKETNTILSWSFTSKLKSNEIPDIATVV

Alpha-bungarotoxin (Bungarus multicinctus), sequence (P60615 whole entry, looked up): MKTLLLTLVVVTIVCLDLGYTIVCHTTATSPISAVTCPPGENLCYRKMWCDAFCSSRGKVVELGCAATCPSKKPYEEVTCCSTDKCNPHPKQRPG
Torsin-1A-interacting protein 1 (Homo sapiens), sequence (Q5JTV8 whole entry, looked up): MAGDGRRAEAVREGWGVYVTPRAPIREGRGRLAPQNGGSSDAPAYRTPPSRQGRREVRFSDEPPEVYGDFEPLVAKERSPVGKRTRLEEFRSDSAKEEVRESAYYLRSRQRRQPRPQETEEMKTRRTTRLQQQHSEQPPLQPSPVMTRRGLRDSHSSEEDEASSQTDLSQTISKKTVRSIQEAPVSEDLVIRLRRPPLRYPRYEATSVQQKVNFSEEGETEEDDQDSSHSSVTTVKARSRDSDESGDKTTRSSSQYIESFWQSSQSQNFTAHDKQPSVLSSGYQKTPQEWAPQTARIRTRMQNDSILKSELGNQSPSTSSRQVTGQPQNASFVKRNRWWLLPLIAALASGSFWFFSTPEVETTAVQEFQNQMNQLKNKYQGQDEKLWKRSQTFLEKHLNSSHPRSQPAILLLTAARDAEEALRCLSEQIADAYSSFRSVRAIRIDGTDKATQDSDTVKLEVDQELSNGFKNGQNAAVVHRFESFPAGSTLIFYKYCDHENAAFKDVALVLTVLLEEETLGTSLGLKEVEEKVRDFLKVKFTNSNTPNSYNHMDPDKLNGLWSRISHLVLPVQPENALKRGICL
Albumin (Bos taurus), sequence (P02769 whole entry, looked up): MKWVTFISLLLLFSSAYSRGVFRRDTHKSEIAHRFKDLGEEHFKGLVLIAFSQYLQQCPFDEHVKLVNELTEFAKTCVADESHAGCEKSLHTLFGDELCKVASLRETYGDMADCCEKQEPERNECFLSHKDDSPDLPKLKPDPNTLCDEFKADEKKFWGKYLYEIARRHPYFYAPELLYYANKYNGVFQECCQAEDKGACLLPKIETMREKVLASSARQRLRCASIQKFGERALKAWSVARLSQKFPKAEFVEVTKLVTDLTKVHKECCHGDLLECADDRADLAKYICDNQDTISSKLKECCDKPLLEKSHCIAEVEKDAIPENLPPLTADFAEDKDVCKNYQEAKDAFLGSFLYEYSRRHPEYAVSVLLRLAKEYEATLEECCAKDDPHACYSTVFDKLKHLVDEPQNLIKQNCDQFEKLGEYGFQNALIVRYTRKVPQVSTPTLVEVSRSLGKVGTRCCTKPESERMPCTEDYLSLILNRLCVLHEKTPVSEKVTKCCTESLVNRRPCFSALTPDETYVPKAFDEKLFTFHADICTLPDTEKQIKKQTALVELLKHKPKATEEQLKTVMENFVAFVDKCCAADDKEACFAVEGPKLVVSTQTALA
Left-right determination factor 2 (Homo sapiens), sequence (O00292 whole entry, looked up): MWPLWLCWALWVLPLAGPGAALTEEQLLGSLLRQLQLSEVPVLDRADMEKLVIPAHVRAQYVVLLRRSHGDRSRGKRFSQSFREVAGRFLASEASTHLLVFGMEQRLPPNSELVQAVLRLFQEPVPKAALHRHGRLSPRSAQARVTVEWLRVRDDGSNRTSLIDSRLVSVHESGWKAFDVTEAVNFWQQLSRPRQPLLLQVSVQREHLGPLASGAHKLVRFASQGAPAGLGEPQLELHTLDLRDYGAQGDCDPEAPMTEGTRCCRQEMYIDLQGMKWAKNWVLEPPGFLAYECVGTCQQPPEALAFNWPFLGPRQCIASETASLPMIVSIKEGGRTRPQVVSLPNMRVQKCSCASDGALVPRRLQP

SMILES | composite z-score [1] | z-score [2] | composite z-score [3] | composite z-score [4] | composite z-score [5] | composite z-score [6] | composite z-score [7] | composite z-score [8] | composite z-score [9] | composite z-score [10] | composite z-score (Albumin (Bos taurus)) | composite Z-score [11] | composite z-score [12] | composite z-score [13] | composite z-score [14] | composite z-score [15] | composite z-score [16] | composite z-score (Sam68 (KHDRBS1)) | composite z-score [17] | composite z-score [18]
COc1ccc(COC(=O)NN=C2C[C@@H](O)[C@@H](O)[C@@H]3[C@@H]4C(=O)N(c5ccc(F)cc5F)C(=O)[C@@H]4CC[C@H]23)cc1 | -0.246 | -0.107 | -0.551 | -0.252 | -0.318 | -0.169 | -0.0769 | -0.273 | -0.724 | 0.616 | 0.446 | 3.84 (inactive) | 0.0961 | -0.157 | -0.0507 | -0.181 | 0.0054 | -0.169 | -0.293 | 0.0493
C=CC1=C[C@H](O)[C@@H]2O[C@@H]2C12OCCCO2 | 0.304 | -0.876 | 0.152 | -0.396 | -1.05 | -0.105 | -0.381 | -0.165 | 0.169 | 0.43 | -0.728 | -0.174 (inactive) | -0.131 | -0.0878 | 0.0206 | -0.281 | -0.115 | 0.372 | 0.202 | 0.337
COC(=O)[C@H](C)NC(=O)CCC1CC(OC(=O)NCc2ccc3c(c2)OCO3)CC2(CCCC(COC(=O)NCC(c3ccccc3)c3ccccc3)O2)O1 (stereo not given in full) | 1.42 | 0.327 | 0.739 | 0.869 | -0.663 | -0.0037 | -0.229 | -0.11 | 0.587 | 1.04 | 0.409 | 0.265 (inactive) | 0.0159 | -0.123 | 0.478 | 1.29 | 0.165 | 1.29 | 0.738 | 1.12
CO[C@H]1COC(=O)[C@@H]2CCCN2C(=O)CC=C[C@@H](C)[C@H](OC)COC(=O)[C@@H](OCc2ccccc2)C=C[C@@H]1C | -0.556 | -0.389 | 1.04 | -0.584 | -1.15 | -0.0882 | -0.2 | -0.408 | 0.0642 | -0.178 | -0.761 | -1.04 (inactive) | 0.114 | -0.115 | -0.499 | -0.756 | -0.549 | -0.11 | 1.33 | -0.4
CCOC(=O)[C@H](CC(C)C)NC(=O)CCC1CC(OC(=O)NCc2cccc3ccccc23)CC2(CCCC(COC(=O)NCCCN3CCCC3=O)O2)O1 (stereo not given in full) | 1.15 | -1.12 | 0.446 | 0.446 | -0.385 | -0.194 | -0.206 | -0.467 | 0.196 | 0.754 | 0.247 | -0.122 (inactive) | -0.0328 | -0.108 | 0.581 | 0.444 | -0.0183 | 1.29 | 0.256 | 0.832
CCN1C(=O)[C@H]2[C@H]3[C@H](O)[C@H](O)CC(=NOC[C@H]4O[C@H](c5ccccc5)C=C[C@@H]4Oc4ccc(OC)cc4)[C@@H]3CC[C@H]2C1=O | 0.783 | -1.65 | 0.621 | 0.406 | -0.332 | -0.0045 | 0.318 | 0.364 | 0.447 | 1.05 | 0.741 | 0.246 (inactive) | 0.0311 | -0.0274 | 0.353 | 0.383 | 0.106 | 1.16 | 0.514 | 0.817
CCOC(=O)NN=C1C[C@@H](O)[C@@H](O)[C@@H]2[C@@H]3C(=O)N(Cc4ccc5c(c4)OCO5)C(=O)[C@@H]3CC[C@H]12 | 0.581 | 0.603 | -0.0985 | -0.569 | -0.0188 | -0.129 | -0.206 | -0.177 | 1.05 | 0.543 | 0.717 | -0.0189 (inactive) | -0.0629 | -0.14 | 0.347 | 0.926 | -0.387 | 0.364 | -0.121 | -1.27
CCCNC(=O)OC[C@H]1O[C@H](c2ccccc2)C=C[C@@H]1Oc1ccc(OC)cc1 | -0.823 | -0.974 | 0.424 | -0.598 | -0.202 | -0.132 | -0.153 | -0.343 | 0.124 | -0.0001 | 0.16 | 0.0414 (inactive) | -0.15 | -0.14 | 0.066 | 0.232 | 0.0186 | -0.573 | 0.062 | -0.316
CC(C)=CCCC(C)=CCON=C1C[C@@H](O)[C@@H](O)[C@@H]2[C@@H]3C(=O)N(C(C)(C)C)C(=O)[C@@H]3CC[C@@H]12 | 0.0739 | -0.0781 | 0.542 | -0.195 | -0.608 | -0.0203 | -0.0626 | -0.116 | 0.1 | 0.372 | 0.0038 | -0.204 (inactive) | -0.127 | -0.0859 | -0.0211 | -0.13 | -0.0115 | 0.383 | 0.129 | 0.411
CC(C)CON=C1[C@H]2CCn3c(=O)n(Cc4cc5c(cc4Cl)OCO5)c(=O)n3[C@H]2[C@H](O)[C@@H]2O[C@H]12 | 0.271 | 0.0671 | 0.389 | -0.0844 | -0.635 | -0.0758 | 0.0815 | -0.329 | 0.38 | 0.351 | -0.0261 | 0.242 (inactive) | -0.0328 | -0.0718 | 0.0904 | -0.182 | -0.177 | 0.344 | 0.529 | 0.702
COc1ccc(O[C@H]2C=C[C@@H](c3ccccc3)O[C@@H]2CON=C(C)CCN2CCc3nc(-c4ccccc4)c(-c4ccccc4)cc3C2)cc1 | -0.797 | -3.38 | -0.417 | 0.387 | -0.0427 | -0.169 | -0.123 | -0.198 | 0.173 | 0.67 | 0.628 | -0.508 (inactive) | -0.085 | -0.18 | -0.117 | -0.0458 | -0.251 | -0.83 | -0.163 | 0.799
